Screening results: PubChem, Broad Institute
Only a sample is shown.
aSyn 5UTR act – Activators working through SNCA 5'UTR binding (MLPCN) | alpha-synuclein 5'UTR reporter, activators screen | activity score, % (tested at 7.5 µM), hits read low | 300,000 tested, 7.1% active | AID 1814; in the data active = activity score below about -60%
Each line names hits and unclear results; the compound was inactive in the other large screens.

Clc1ccc(-c2cc(CN3CCOCC3)no2)cc1	aSyn 5UTR act -148.0
COc1ccccc1/C=C1\SC(N2CCC(C)CC2)=NC1=O	aSyn 5UTR act -94
O=C(N/N=C/c1cccs1)c1cc(-c2ccncc2)nc2ccccc12	none
N/C(=N\OC(=O)Cc1cccc2ccccc12)c1ccccn1	aSyn 5UTR act -156
COc1cccc(NC(=O)/C=C/c2ccc([N+](=O)[O-])cc2)c1	aSyn 5UTR act -84.1
CC(=O)Nc1ccc(NC(=O)/C(Cl)=C/c2ccccc2)cc1	aSyn 5UTR act -117
Cc1cc(=O)n2nc(-c3ccccc3)sc2n1	aSyn 5UTR act -99
CCCc1ccc(OCc2ccc(C(=O)N3CCSCC3)o2)cc1	aSyn 5UTR act -148
CCOCCCn1c(SCc2nc3ccccc3s2)nc2ccccc2c1=O	aSyn 5UTR act -77.6
Nc1ccccc1N=Nc1ccccc1N	aSyn 5UTR act -222
CC(NC(=O)NC(=O)c1ccc(Cl)cc1Cl)C1CC1 (stereo not drawn)	aSyn 5UTR act -69.6
COc1ccc(OCc2cc(C(=O)NCc3nc(C)cs3)no2)c(Cl)c1	aSyn 5UTR act -94
C[C@]12CCC(=O)C=C1CC[C@@H]1[C@@H]2[C@@H](O)C[C@]2(C=O)[C@@H](C(=O)CO)CC[C@@H]12	aSyn 5UTR act -78
COc1cccc(-c2cn3nc4c(nc3n2)CCCC4)c1	none
COc1ccc(C2=NOC(C(=O)NCc3ccc(F)cc3)C2)cc1OC (stereo not drawn)	none
Cc1ccc(NC(=O)c2cc3cccc([N+](=O)[O-])c3[nH]2)cc1	aSyn 5UTR act -110
CN1CCN(c2nc(-c3cc4ccccc4o3)cs2)CC1	aSyn 5UTR act -142
COc1ccccc1C(=O)Nc1nc2ccccc2s1	none
Cn1c(/C(C#N)=C(\O)c2ccc(Cl)s2)nc2ccccc21	aSyn 5UTR act -80
O=C(NCCc1ccc2c(c1)OCCO2)c1ccccc1F	aSyn 5UTR act -110
O=C(/C=C/c1ccccc1[N+](=O)[O-])Nc1cccnc1	aSyn 5UTR act -122.9
Cc1nc2c(-c3ccccc3)c(C)nn2c(N)c1-c1ccccc1	aSyn 5UTR act -137.5
CCn1cnc2cc(NCc3ccccc3Cl)ccc21	aSyn 5UTR act -87.1
O=c1c(-c2ccc(F)cc2)coc2c3c(ccc12)OCCO3	aSyn 5UTR act -128
c1ccc(CSc2ccc(-c3cccnc3)nn2)cc1	aSyn 5UTR act -117
O=C(Cc1ccccc1[N+](=O)[O-])Nc1ccc2c(c1)OCCO2	aSyn 5UTR act -100
COc1ccc2c(c1OC)C(=O)N1C(C(=O)O)Cc3c([nH]c4ccccc34)C21 (stereo not drawn)	aSyn 5UTR act -66
COc1ccc(O)c(C(=O)c2cnn(-c3ccc(Cl)cc3)c2)c1	aSyn 5UTR act -75
CSc1nccc(N/N=C/c2ccccc2)n1	aSyn 5UTR act -158
O=C(Cc1cccs1)Nc1ccc(-c2nc3ccccc3[nH]2)cc1	aSyn 5UTR act -263
CCOC(=O)c1oc2ccccc2c1N	aSyn 5UTR act -90.0
Cc1ccc(C2/C(=C(\O)c3cnn(-c4ccccc4)c3C)C(=O)C(=O)N2CCN(C)C)o1 (stereo not drawn)	aSyn 5UTR act -92
Cc1cc2c(cc1C)C(c1cc(Br)ccc1F)CC(=O)N2 (stereo not drawn)	none
c1ccc(CSc2ncnc3c2cnn3-c2ccccc2)cc1	aSyn 5UTR act -142
O=C(Nc1ccc(Cl)cc1)c1csc(-c2ccccc2)n1	aSyn 5UTR act -68
Cc1cc(Cl)c(O)c(-n2nc3ccccc3n2)c1	aSyn 5UTR act -142.9
Cc1ccc(C(=O)C[n+]2ccc(Cc3ccccc3)cc2)cc1	none
Cc1ccc(-c2nc3nc4ccccc4nc3n2Cc2ccco2)cc1	aSyn 5UTR act -124.5
Cc1nc(Nc2ccccc2)sc1C(=O)c1ccc(F)cc1	aSyn 5UTR act -94
COc1cccc(CNc2cccc3cccnc23)c1O	aSyn 5UTR act -87.7
Cc1sc(NC(=O)/C=C/c2ccco2)c(C(=O)O)c1C	aSyn 5UTR act -118.0
Clc1ccc2c(N/N=C/c3cccnc3)ccnc2c1	aSyn 5UTR act -81
CC1CCC(NC(=O)c2ccc(NC(=O)CC3SC(N4CCCC4)=NC3=O)cc2)CC1 (stereo not drawn)	aSyn 5UTR act -129
O=C(Cc1ccccc1)Nc1ccc(N2CCOCC2)cc1	aSyn 5UTR act -72.9
CCSc1ncnc2c1oc1ccccc12	aSyn 5UTR act -64.3
CS(=O)(=O)c1ccc2nc(NC(=O)c3cccc(Cl)c3)sc2c1	aSyn 5UTR act -71.9
Cc1cc(/C=C2/C(=O)NN(c3ccccc3)C2=O)c(C)n1-c1cccc(O)c1	aSyn 5UTR act -74.4
O=C(Nc1ccc(Cl)cc1)c1ccc(OC2CSC2)cc1	aSyn 5UTR act -90
O=C(c1cc(-c2cccc(Cl)c2)on1)N1CCCC1	aSyn 5UTR act -182
Brc1ccsc1-c1csc(-c2ccncc2)n1	aSyn 5UTR act -106
Cc1ccc(OCC(=O)c2cc(C)n(C3CC3)c2C)c([N+](=O)[O-])n1	aSyn 5UTR act -94
O=C(NN(c1ccccc1)c1ccccc1)c1ccc([N+](=O)[O-])o1	aSyn 5UTR act -83
CCc1ccc2c(c1)/C(=N/N(C)C(=S)NC)C(=O)N2	aSyn 5UTR act -71
O=C(Cn1cnc2ccccc2c1=O)c1ccc2c(c1)OCCO2	aSyn 5UTR act -130
Cc1cccc(-n2ncc3c(NC4CCCCC4)ncnc32)c1	aSyn 5UTR act -90
NC1=NC(=O)/C(=C\C=C\c2ccccc2)S1	aSyn 5UTR act -73
O=C(c1ccncc1)N1N=C(c2ccc(Cl)cc2)CC1c1ccccc1O (stereo not drawn)	aSyn 5UTR act -128
COc1ccc2oc(=N)c(C(=O)Nc3ccc(C)cc3)cc2c1	aSyn 5UTR act -101.4
Cc1cccc(CS(=O)(=O)c2ncc(Cl)c(C(=O)Nc3nnc(C(C)C)s3)n2)c1	aSyn 5UTR act -98
COc1cccc(-c2nc3n(n2)C(c2ccc4c(c2)OCO4)C(C(N)=O)=C(C)N3)c1 (stereo not drawn)	aSyn 5UTR act -111.2
C=CCn1cnc2c(NCc3ccccc3)ncnc21	aSyn 5UTR act -76
CC(=NC1CCCC1)c1c(C)[nH]n(-c2nc3ccccc3s2)c1=O	none
CC(=C/c1ccco1)/C=N/N1CCN(c2ccccc2)CC1	aSyn 5UTR act -175
Cc1cc(C)n(CCc2nc(-c3cc4ccccc4o3)cs2)n1	aSyn 5UTR act -112
Cc1ccc(NC(=O)c2cc(=O)c3ccccc3o2)c(C)c1	aSyn 5UTR act -96
O=C(Nc1nc2cc3c(cc2s1)OCCO3)C1=COCCO1	none
Cc1ccc2c(c1)c1cccc3c1n2CCN3CCC(N)=O	aSyn 5UTR act -171.9
FC(F)(F)c1cc(Oc2ccccc2Cl)nc(-c2ccccn2)n1	none
CC(C)c1nnc(NC(=O)c2nc(S(=O)(=O)Cc3ccccc3F)ncc2Cl)s1	aSyn 5UTR act -72
CCCCC(=O)N/C(N)=N/c1nc2ccccc2o1	aSyn 5UTR act -206
O=C(c1ccc(F)cc1)c1ccc(N2CCCCC2)cc1	aSyn 5UTR act -145
COc1ccc(-c2nnc(SCC(=O)N3CCCC3)o2)cc1	aSyn 5UTR act -107.3
CC1CCN(Cc2nc(-c3ccccc3)no2)CC1	aSyn 5UTR act -190
COc1ccc(Oc2cnc3ccccc3n2)cc1	aSyn 5UTR act -65
CCc1ccc(/C(C)=N\Nc2ccc([N+](=O)[O-])cc2)cc1	aSyn 5UTR act -137.3
CC(=O)Nc1ccc2c(c1)C(=O)c1ccccc1C2=O	aSyn 5UTR act -185
CC(=O)Nc1ccc(NC(=O)c2ccccc2S(=O)(=O)c2ccccc2[N+](=O)[O-])cc1	aSyn 5UTR act -81
O=[N+]([O-])c1cc(CN2CCN(c3cccc(C(F)(F)F)c3)CC2)c2cccnc2c1O	none
O=C(N/N=C/c1ccc(OCC(=O)N2CCCCC2)cc1)c1ccccc1O	aSyn 5UTR act -74
COc1ccc(C(=O)Nc2cccc3c2CCCC3)cc1	aSyn 5UTR act -132
O=c1cc(-c2ccc(Cl)cc2)[nH]c2ccccc12	aSyn 5UTR act -68.9
c1ccc2cc(Sc3ncnc4c3oc3ccccc34)ccc2c1	aSyn 5UTR act -70.6
CCOC(=O)C1=NN(c2ccc(Cl)cc2)C(=O)C1	aSyn 5UTR act -144
